{"source": "PubChem BioAssay AID1345085", "about": "(National Center for Advancing Translational Sciences (NCATS), 2018)", "note": "Results filed as inconclusive are left out. Entries that show only a call come without a potency. The source made the active and inactive calls. Calls follow the shape of the dose curve; as a rule, active = well fitted cell-killing curve with a large enough effect; inconclusive = small, poorly fitted or top-dose-only effect, or effect the other way; inactive = no such curve, though single readings can be large or run the other way. Potency is read from the fitted curve at half-maximal effect."}
{"system": "CAOV3", "test": "Confirmatory qHTS for gynecologic anti-cancer compounds from libraries of approved drugs and bioactive compounds; also: nearly all actives have a fitted effect of over 55% in size", "conditions": "gynecologic cancer cell panel viability, ATPlite luminescence, 48 h; series mostly up to 57.6 µM", "outline": "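Seeding 1,000 cells per well preceded overnight (16 h) attachment, after which 48 h drug treatment across 57.5 uM–0.977 nM (11 points) was applied. Remaining cellular ATP, detected by ATPlite luminescence, defined IC50.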"}
{"smiles": "C/C=C(/C)C(=O)O[C@H]1C(C)=C2[C@H]([C@@H]1OC(=O)CCCCCCC)[C@@](C)(OC(C)=O)C[C@H](OC(=O)CCC)[C@@]1(O)[C@H]2OC(=O)[C@@]1(C)O", "Potency": "9680 nM (active)"}
{"smiles": "CCNC(=O)C[C@@H]1N=C(c2ccc(Cl)cc2)c2cc(OC)ccc2-n2c(C)nnc21", "Potency": "1220 nM (active)"}
{"smiles": "CCOc1ccccc1-n1c(C(C)N2CCN(C(=O)COc3ccc(Cl)cc3)CC2)nc2ccccc2c1=O", "note": "(centres undefined)", "Potency": "inactive"}
{"smiles": "C[C@]12CC[C@H]3[C@@H](CCC4=CC(=O)CC[C@@H]43)[C@@H]1CC[C@@H]2OC(=O)CCc1ccccc1", "Potency": "inactive"}
{"smiles": "CCN1CCN(C(=O)Cc2ccc(Nc3ncc(F)c(Nc4ccc(C(=O)Nc5ccccc5Cl)cc4)n3)cc2)CC1", "Potency": "inactive"}
{"smiles": "C[C@H]1CCC/C=C/C2C[C@H](O)C[C@H]2[C@H](O)/C=C/C(=O)O1", "note": "(some centres undefined)", "Potency": "306 nM (active)"}
{"smiles": "CCC(=O)O[C@H]1CC[C@H]2[C@@H]3CCC4=CC(=O)CC[C@]4(C)[C@H]3CC[C@]12C", "Potency": "inactive"}
{"smiles": "C=C(C)[C@H]1Cc2c(ccc3c2O[C@@H]2COc4cc(OC)c(OC)cc4[C@@H]2C3=O)O1", "Potency": "inactive"}
{"smiles": "O=C(O)Cc1ccccc1", "Potency": "inactive"}
